{"source": "PubChem BioAssay (EPA / NIEHS)", "note": "Calls of active or inactive are those of the source. Rule for the calls: active = hit-call score of the fitted dose curve at least 0.9, where 1 is the maximum; inactive = score below 0.9.", "data": [{"assay": "APR_HepG2_NuclearSize_1hr: Apredica 1-hour HepG2 Assay for Nuclear Size (AID 2282670)", "settings": "high-content imaging, actives raise or lower the signal", "experimental": "APR_HepG2_1hr is a cell-based, multiplexed-readout assay that uses HepG2, a human liver cell line, with measurements taken at 1 hour after chemical dosing in a 384-well plate.APR_HepG2_NuclearSize_1hr is one of 10 assay component(s) measured or calculated from the APR_HepG2_1hr assay. It is designed to make measurements of cell phenotype, a form of morphology reporter, as detected with fluorescence intensity signals by HCS Fluorescent Imaging technology.Data from the assay component APR_HepG2_NuclearSize_1hr was analyzed into 1 assay endpoint. This assay endpoint, APR_HepG2_NuclearSize_1hr, was analyzed with bidirectional fitting relative to DMSO as the negative control and baseline of activity. Using a type of morphology reporter, measures of all nuclear dna for gain or loss-of-signal activity can be used to understand the signaling at the nuclear-level. Furthermore, this assay endpoint can be referred to as a primary readout, because this assay has produced multiple assay endpoints where this one serves a signaling function. To generalize the intended target to other relatable targets, this assay endpoint is annotated to the cell morphology intended target family, where the subfamily is organelle conformation.\nCells were treated with dimethyl sulfoxide (DMSO) as a solvent control at a final concentration of 0.5% v/v or with compounds in DMSO with a resulting final DMSO concentration of 0.5% v/v. Compound treatment was done at concentrations of 0.39, 0.78, 1.56, 3.12, 6.24, 12.5, 25, 50, 100, and 200 uM in duplicate on each plate. Cells were treated with compounds for 1, 24, or 72 hr. Carbonyl […] m-chloro-phenylhydrazone (CCCP) and taxol were used as positive controls for mitochondrial function and cytoskeletal stability, respectively; DMSO served as the negative control for this experiment. Cells were fixed by the direct addition of 50 uL formaldehyde in Hank's Balanced Salt Solution (HBSS) to a final concentration of 3.7%. After incubation in the fixation medium for 30 min at room temperature (293-298 K), cells were rinsed twice with HBSS and treated with cell permeabilization buffer (16 uL of 0.5% Triton X-100) for 10 min at room temperature (293-298 K) before labeling. For mitochondrial membrane potential and mitochondrial measurements, pre-fixed cells were incubated with 50 uL of MitoTracker Red CMXRos (Invitrogen) at a concentration of 250 nM for 30 min before fixation. In the remaining cases, post-fixed cells were labeled by incubation with a multiplexed mixture of primary antibodies in HBSS for 60 min at room temperature (293-298 K) to detect immunoreactivity of c-Jun (1:500), phospho-histone H3 (1:100), phospho-histone H2A.x (1:200), p53 (1:400), alpha-tubulin (1:200) and Hoechst 33342 (2 ug/mL). Cells were labeled for multiplexed imaging on two separate plates: a) Hoechst 33342, MitoTracker Red, phospho-histone H3, and alpha-tubulin, and b) Hoechst 33342, phospho-histone H2A.x, and c-Jun. A final rinse with HBSS (50 uL) was performed before analysis. The primary and secondary antibodies for the proteins were phospho-histone H3 (rabbit anti-phospho-histone H3 and FITC-donkey anti-rabbit IgG), phospho-histone H2A.x (mouse anti-phospho-histone H2A.x and FITC-donkey anti-mouse IgG), c-Jun (rabbit anti-phospho-c-Jun and Cy3-donkey anti-rabbit IgG), p53 (sheep anti-p53 and Cy5-donkey anti-sheep IgG), alpha-tubulin (mouse anti-alpha-tubulin and Cy5-donkey anti-mouse IgG). These antibodies are available as the CellCiphr HepG2 assay kit (Millipore).Digital images of each well were captured using a Cellomics ArrayScan VTI (Thermo Scientific Cellomics) (0.8 NA objective, 0.63x optical coupler, and XF-93 filter set) at 20x magnification. The images were acquired using the autofocus feature of the ArrayScan instrument, which entails the following steps. First, the camera focuses on channel 1 (Hoechst 33342), where nuclei are identified. Second, a Z offset of 1 um is used for capturing mitochondria (MitoTracker Red). […]", "values": [{"smiles": "CNC(=O)/C=C(\\C)OP(=O)(OC)OC", "outcome": "inactive"}, {"smiles": "CC(C)N(C(=O)COc1nnc(C(F)(F)F)s1)c1ccc(F)cc1", "outcome": "inactive"}, {"smiles": "O=C(O)CCCOc1ccc(Cl)cc1Cl", "outcome": "inactive"}, {"smiles": "O=C(Nc1ccccc1)Nc1cnns1", "outcome": "inactive"}, {"smiles": "Oc1ccc(Cl)cc1Cc1ccccc1", "AC50": "112 µM (active)"}, {"smiles": "CCOc1nc(NC)nc(NC(=O)NS(=O)(=O)c2ccccc2C(=O)OC)n1", "outcome": "inactive"}, {"smiles": "COc1cc(OC)nc(NC(=O)NS(=O)(=O)c2cc(NC=O)ccc2C(=O)N(C)C)n1", "outcome": "inactive"}, {"smiles": "CCOC1Oc2ccc(OS(C)(=O)=O)cc2C1(C)C", "note": "(stereo not given)", "outcome": "inactive"}, {"smiles": "CCS(=O)(=O)c1cccnc1S(=O)(=O)NC(=O)Nc1nc(OC)cc(OC)n1", "outcome": "inactive"}, {"smiles": "CCN(CC)C(=O)SCc1ccc(Cl)cc1", "outcome": "inactive"}, {"smiles": "CCC(C)(NC(=O)c1cc(Cl)c(C)c(Cl)c1)C(=O)CCl", "note": "(stereo not given)", "outcome": "inactive"}, {"smiles": "Clc1ccccc1-c1nnc(-c2ccccc2Cl)nn1", "outcome": "inactive"}, {"smiles": "COP(=O)(OC)OC=C(Cl)Cl", "outcome": "inactive"}, {"smiles": "O=C(O)COc1ccc(Cl)cc1Cl", "outcome": "inactive"}, {"smiles": "O=S(=O)(O)C(F)(F)C(F)(F)C(F)(F)C(F)(F)C(F)(F)C(F)(F)C(F)(F)C(F)(F)F", "outcome": "inactive"}, {"smiles": "C[C@H]1[C@H](c2ccc(Cl)cc2)SC(=O)N1C(=O)NC1CCCCC1", "outcome": "inactive"}, {"smiles": "COP(=S)(OC)Oc1ccc(SC)c(C)c1", "outcome": "inactive"}, {"smiles": "CC1(c2ccc(Oc3ccccc3)cc2)OC(=O)N(Nc2ccccc2)C1=O", "note": "(stereo not given)", "outcome": "inactive"}, {"smiles": "Cc1[nH]c(=O)n(C(C)(C)C)c(=O)c1Cl", "outcome": "inactive"}, {"smiles": "CC(C)(C)C(O)/C(=C\\c1ccc(Cl)cc1Cl)n1cncn1", "note": "(stereo not given)", "outcome": "inactive"}, {"smiles": "N#Cc1c(Cl)c(Cl)c(Cl)c(C#N)c1Cl", "outcome": "inactive"}, {"smiles": "O=[N+]([O-])/N=C1\\NCCN1Cc1ccc(Cl)nc1", "outcome": "inactive"}, {"smiles": "CC(C)OC(=O)Nc1cccc(Cl)c1", "outcome": "inactive"}, {"smiles": "O=C(O)C(F)(F)C(F)(F)C(F)(F)C(F)(F)C(F)(F)C(F)(F)C(F)(F)F", "outcome": "inactive"}, {"smiles": "COC(=O)c1ccccc1S(=O)(=O)NC(=O)N(C)c1nc(C)nc(OC)n1", "outcome": "inactive"}, {"smiles": "CCC(C)(C)C(=O)OC1=C(c2ccc(Cl)cc2Cl)C(=O)OC12CCCCC2", "outcome": "inactive"}, {"smiles": "Oc1cc(Cl)ccc1Oc1ccc(Cl)cc1Cl", "AC50": "158 µM (active)"}, {"smiles": "O=[N+]([O-])c1c(Cl)c(Cl)c(Cl)c(Cl)c1Cl", "outcome": "inactive"}, {"smiles": "[2H]C1([2H])[n+]2ccccc2-c2cccc[n+]2C1([2H])[2H]", "outcome": "inactive"}, {"smiles": "N#CN", "outcome": "inactive"}, {"smiles": "COP(=S)(OC)Oc1ccc([N+](=O)[O-])cc1", "outcome": "inactive"}, {"smiles": "CNC(=O)Oc1ccccc1OC(C)C", "outcome": "inactive"}, {"smiles": "COC(=O)c1ccccc1S(=O)(=O)NC(=O)Nc1nc(C)nc(OC)n1", "outcome": "inactive"}, {"smiles": "O=C(NC(=O)c1c(F)cccc1F)Nc1ccc(OC(F)(F)C(F)OC(F)(F)F)c(Cl)c1", "note": "(stereo not given)", "outcome": "inactive"}, {"smiles": "CCOCN(C(=O)CCl)c1c(C)cccc1CC", "outcome": "inactive"}, {"smiles": "OCCOc1ccccc1", "outcome": "inactive"}, {"smiles": "Cc1cc(C)nc(NC(=O)NS(=O)(=O)c2ccccc2C(=O)OC2COC2)n1", "outcome": "inactive"}, {"smiles": "O=S1OCC2C(CO1)C1(Cl)C(Cl)=C(Cl)C2(Cl)C1(Cl)Cl", "note": "(stereo not given)", "outcome": "inactive"}, {"smiles": "ClC1C(Cl)C(Cl)C(Cl)C(Cl)C1Cl", "note": "(stereo not given)", "outcome": "inactive"}, {"smiles": "COC(=O)c1ccccc1CS(=O)(=O)NC(=O)Nc1nc(OC)cc(OC)n1", "outcome": "inactive"}]}]}
